Source: PubChem BioAssay
Abs 340nm: compound absorbs light at 340 nm; compound absorbance at 340 nm, fold over control; fold change at 10 µM; 65,000 tested, under 10 active;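 active means at 10 µM dose, initial 340 nm absorbance at least 2 fold that of control wells; inactive means change under 2 fold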;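 further: initial absorbance extrapolated from kinetic A340 decline of NADH oxidation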
Autofluor 339: intrinsic fluorescence of library compounds, ex339/em460 – biochemical, MLSMR library, data from DPM-DC assay, artefact control, profiling panel. compound autofluorescence, ex339/em460 nm, NADH buffer; stronger effect = higher value; 1 = no-compound wells, NADH background. fluorescence fold increase at 10 µM. 5.5% of 65,000 active. AID 709;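 active means at 10 µM, mean starting fluorescence two-fold or more over control wells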;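 further: signal is the first read of a kinetic run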
MK inhibit: inhibitors of Streptococcus pneumoniae mevalonate kinase | inhibition, % at 10 µM | AID 555 | 0.48% of 65,000 active | purified MK, PK/LDH-coupled NADH absorbance 340 nm;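 active means ranked among the strongest by inhibition in the single 10 µM screen, a fixed top-ranked set picked for dose follow-up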
PMK inhibit: inhibitors of Streptococcus pneumoniae phosphomevalonate kinase; AID 539; purified PMK, PK/LDH-coupled NADH absorbance 340 nm; inhibition, % at 10 µM; 0.49% of 65,000 active;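 active means top-ranked compounds by inhibition in the single 10 µM screen, taking a fixed number of the strongest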
Spn DPM-DC inh: blocks S. pneumoniae diphosphomevalonate decarboxylase; 0.49% of 65,000 active; AID 556; calls only at 10 µM; purified DPM-DC, PK/LDH coupled NADH fluorescence;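 active means the 320 compounds with the highest percent inhibition in the single-dose primary screen, excluding strongly autofluorescent ones, cut at about 32% in these data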;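 further: kinetic rate of NADH fluorescence loss reporting ADP formed by the decarboxylase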
NADH enzymes: inhibitors of enzymes used to reach an NAD/NADH endpoint; coupled PK/LDH NADH assays, four targets; 0.02% of 65,000 active; AID 774; IC50, µM (doses to about 10 µM);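 active means single-dose screening hits from any of four coupled enzyme assays that gave an IC50 when retested across doses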;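 further: the DPM-DC format reads NADH fluorescence rather than 340 nm absorbance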
Numbers stand for hits. The list is not random: actives were taken first. Their share in the collection is about 6.8%.

Results for O=C(CNCCC1=CCCCC1)Nc1ccccc1N1CCCCC1 ?
Abs 340nm: inactive; Autofluor 339: inactive; MK inhibit: inactive; PMK inhibit: inactive; Spn DPM-DC inh: inactive; NADH enzymes: inactive

What do the screens show for `CCOc1ccc2[nH]c(=O)c(C(c3nnnn3C3CCCCC3)N3CCN(CC)CC3)cc2c1` (centres undefined)?
Abs 340nm: inactive; Autofluor 339: 3.74; MK inhibit: inactive; PMK inhibit: inactive; NADH enzymes: inactive

Results for COc1cccc(C(=O)Nc2ccc(-c3nc4ccccc4o3)c(O)c2)c1 ?
Abs 340nm: inactive; Autofluor 339: 2.12; MK inhibit: inactive; PMK inhibit: inactive; NADH enzymes: inactive

Results for CC(CC(=O)NCc1ccccc1)C1CCCO1 (centres undefined) ?
Abs 340nm: inactive; Autofluor 339: inactive; MK inhibit: inactive; PMK inhibit: inactive; Spn DPM-DC inh: inactive; NADH enzymes: inactive

What do the screens show for `Cc1nn2cc(-c3ccc(-c4ccccc4)cc3)nc2s1`?
Abs 340nm: inactive; Autofluor 339: 2.2; MK inhibit: inactive; PMK inhibit: inactive; Spn DPM-DC inh: inactive; NADH enzymes: inactive

Results for N=c1oc2ccccc2cc1-c1nc2ccccc2c(=O)[nH]1 ?
Abs 340nm: inactive; Autofluor 339: inactive; MK inhibit: inactive; PMK inhibit: inactive; Spn DPM-DC inh: inactive; NADH enzymes: inactive

What do the screens show for `CC(=O)N1CCc2cc(S(=O)(=O)CCC(=O)N3CCN(C(=O)c4ccco4)CC3)ccc21`?
Abs 340nm: inactive; Autofluor 339: inactive; MK inhibit: inactive; PMK inhibit: inactive; Spn DPM-DC inh: inactive; NADH enzymes: inactive

What do the screens show for `CC1(C)Cc2c(C#N)c(N3CCN(C(=O)c4ccccc4)CC3)nc(-c3ccco3)c2CS1`?
Abs 340nm: inactive; Autofluor 339: inactive; MK inhibit: inactive; PMK inhibit: inactive; Spn DPM-DC inh: inactive; NADH enzymes: inactive

What do the screens show for `O=C(NCc1nnc(SCC(=O)N2CCN(c3ccccc3)CC2)o1)c1ccco1`?
Abs 340nm: inactive; Autofluor 339: inactive; MK inhibit: 42.0; PMK inhibit: inactive; Spn DPM-DC inh: inactive; NADH enzymes: inactive

What do the screens show for `COc1ccc2cc3cc(C(=O)NCc4ccccn4)oc3nc2c1`?
Abs 340nm: inactive; Autofluor 339: 5.1; MK inhibit: inactive; PMK inhibit: inactive; NADH enzymes: inactive

Results for CCCCOC(=O)Nc1cccc(C(C)=O)c1 ?
Abs 340nm: inactive; Autofluor 339: inactive; MK inhibit: inactive; PMK inhibit: inactive; Spn DPM-DC inh: inactive; NADH enzymes: inactive

How did CCOC(=O)C1CCN(c2ncnc3c2[nH]c2cccc(OC)c23)CC1 do in these assays?
Abs 340nm: inactive; Autofluor 339: 3.7; MK inhibit: inactive; PMK inhibit: inactive; NADH enzymes: inactive

What do the screens show for `CCOC(=O)c1c(N)n(CCOC(=O)c2cccs2)c2nc3ccccc3nc12`?
Abs 340nm: inactive; Autofluor 339: 3.68; MK inhibit: inactive; PMK inhibit: inactive; NADH enzymes: inactive

Results for O=C(c1ccco1)N1CCN(c2ncnc3c2[nH]c2ccccc23)CC1 ?
Abs 340nm: inactive; Autofluor 339: inactive; MK inhibit: inactive; PMK inhibit: inactive; Spn DPM-DC inh: inactive; NADH enzymes: inactive

What do the screens show for `O=C(CSc1n[nH]c(=O)n1C1CC1)Nc1cc(Cl)ccc1Oc1ccccc1`?
Abs 340nm: inactive; Autofluor 339: inactive; MK inhibit: inactive; PMK inhibit: inactive; Spn DPM-DC inh: inactive; NADH enzymes: inactive

What do the screens show for `COc1ccc2c(c1)c(=O)oc1cc(OCC(=O)N3CCCC(C)C3)ccc12` (centres undefined)?
Abs 340nm: inactive; Autofluor 339: 3.9; MK inhibit: inactive; PMK inhibit: inactive; NADH enzymes: inactive

How did O=C(CSc1nc2ccccc2n1-c1ccccc1)NCC1CCCO1 (centres undefined) do in these assays?
Abs 340nm: inactive; Autofluor 339: inactive; MK inhibit: inactive; PMK inhibit: inactive; Spn DPM-DC inh: inactive; NADH enzymes: inactive

Results for CC1CN(Cc2nc3c(c(=O)n(C)c(=O)n3C)n2Cc2ccc(Cl)cc2)CC(C)O1 (centres undefined) ?
Abs 340nm: inactive; Autofluor 339: inactive; MK inhibit: inactive; PMK inhibit: inactive; Spn DPM-DC inh: inactive; NADH enzymes: inactive

What do the screens show for `COc1ccc(-c2noc(-c3ccccc3F)n2)cc1`?
Abs 340nm: inactive; Autofluor 339: inactive; MK inhibit: inactive; PMK inhibit: inactive; Spn DPM-DC inh: inactive; NADH enzymes: inactive
